Measured values as given in PubChem BioAssay (NCI).
“And” between values parts separate entries of the source, which are not always exact repeats. Equal values may be shown once. The panel holds about 83,000 compounds, 20% with a hit somewhere; the sample as a whole holds those more often.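 Growth was measured after 48 h exposure to one concentration of compound in 96-well plates. Values under 10 count as active.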 The source made the active and inactive calls.

System: HL-60(TB) leukemia
Experiment: NCI-60 one-dose screen, 48 h (100 = growth as untreated, 0 = no growth, -100 = all killed)
Conditions: 10 µM unless noted

Structure (SMILES) | growth
O=C(CC(c1ccccc1)N1CCOCC1)c1ccccc1 (stereo unspecified) | 83.1% (inactive)
Cc1c(C(=O)NCc2ccccc2)[n+](=O)c2cc(F)ccc2n1[O-] | 189% (inactive)
COC(=O)/C(=C\c1c(-c2ccccc2)[nH]c2ccccc12)S(C)(=O)=O | 1.54% (active)
COc1ccc(/C=C/C(=O)c2ccc(OC)c(OC)c2)cc1O | 81.5% (inactive)
Nc1nonc1-c1nc2ccccc2n1Cc1ccc(F)cc1 | 21.5% (inactive)
COC(=O)CNC(=O)C(=O)c1c(O)c(O)c(C(C)C)c2cc(C)c(-c3c(C)cc4c(C(C)C)c(O)c(O)c(C(=O)C(=O)NCC(=O)OC)c4c3O)c(O)c12 | 24.6% (inactive)
CCCCOC(=O)c1c(C)[nH]c(/C=C2\N=C(c3ccc[nH]3)C=C2OC)c1C | 8.01% (active)
CCCCCCCCCCCC[n+]1ccc(C(N)=O)cc1 | -26.3% (active)
COc1ccc(-c2cn[nH]c2-c2ccc(OC)c(O)c2)cc1 | 46.1% (inactive)
CCc1c(C)c2cc(-n3c(-c4ccc(OC)cc4)csc3=N)c(O)c(C)c2oc1=O | -28.2% (active)
CC(=O)OCc1nc(C#N)c(N(C)C)o1 | 97.5% (inactive)
Cc1ccc(NCSc2ccc(Cl)cc2)cc1 | 3% (active) and 22.5% (inactive)
CC(C)(C)c1cc(-c2nc3ccc(N4CCN(S(C)(=O)=O)CC4)cc3[nH]2)cc(C(C)(C)C)c1O | 90.2% (inactive)
O=c1oc2cc(OS(=O)(=O)c3ccc(F)cc3)ccc2c2c1CCCCC2 | 60.6% (inactive)
O=C1/C(=C\c2cn(-c3ccccc3)nc2-c2ccc(-c3cccs3)cc2)CCc2ccccc21 | 50.2% (inactive)
CCN(CC)c1ccc(N=O)cc1 | 33.1% (inactive)
Cc1ccc(-n2c(-c3cc4c([nH]c5ccccc54)c(-c4cccc(O)c4)n3)n[nH]c2=S)cc1 | 2.59% (active)
CN(C)c1ccc(Nc2cc(-c3cccc(OC(F)(F)F)c3)nc3ccc(N4CCCC4)cc23)cc1 | -15.6% (active)
COc1ccc2c(c1)nnn1c3ncccc3c(N=O)c21 | -39.8% (active)
c1ccc(Cc2nn3cc(-c4ccccc4)nc3s2)cc1 | 68% (inactive)
CCCCNC(=O)CC1=C(C)/C(=C/c2[nH]c(-c3ccc[nH]3)cc2OC)N=C1C | 12.9% (inactive)
CN1CCN(CC#CCNC(=O)[C@]23CCC(C)(C)C[C@H]2C2=CC[C@@H]4[C@@]5(C)Cc6c([nH]c7ccccc67)C(C)(C)[C@@H]5CC[C@@]4(C)[C@]2(C)CC3)CC1 | 49.4% (inactive)
O=C(Nc1ccc(-n2cc(-c3ccncc3)c(-c3ccc(Cl)c(O)c3)n2)cc1)c1cc(C(F)(F)F)cc(C(F)(F)F)c1 | 52.6% (inactive)
COC(=O)[C@]12CC[C@@H](C)[C@H](C)[C@@H]1C1=CC[C@@H]3[C@@]4(C)CC(=O)[C@H](OC(=O)c5ccco5)[C@@]5(C)COC(=C45)C[C@@]3(C)[C@]1(C)CC2 | 24.6% (inactive)

Structure (SMILES) | growth
CO/N=C(/C)c1ccc(NC(=O)CSc2nnc(-c3ccncc3)n2-c2ccccc2)cc1 | 86% (inactive)
CCN(CC)C(=O)O/N=C(/C)c1ccccc1 | 95.5% (inactive)
CN(C)c1ccc(-c2cc(-c3ccc(Nc4nc(Nc5ccc(Cl)cc5)nc(Nc5ccc(Cl)cc5)n4)cc3)no2)cc1 | 3.2% (active)
CCCCOc1ccc(NC(=O)n2nc(N=NN(C)C)c3ccc(Cl)cc32)cc1 | 107% (inactive)
O=C1/C(=C/c2ccccc2[N+](=O)[O-])Cc2ccccc21 | 31.7% (inactive) and 63.7% (inactive)
COc1ccc(-c2cc(=O)c3c(O)cc(O)cc3o2)cc1 | 73.4% (inactive) and 103% (inactive)
O=C(Nc1nc2ccc(C(=O)N3CCN(c4ccc(Cl)c(Cl)c4)CC3)cc2s1)c1ccc(NCCc2ccccc2)c([N+](=O)[O-])c1 | 101% (inactive)
Cc1cc(C(C)(C)C)ccc1S | 111% (inactive)
CCN1C(=O)N(CC)C2Nn3c(s/c(=C4\C(=O)N(C)c5ccccc54)c3=O)=NC21 (stereo unspecified) | 21.1% (inactive)
Cc1nc(N)sc1Sc1nc2ccc(Cl)cc2c(=O)n1-c1ccc(Oc2ccccc2)cc1 | 59.4% (inactive)
COc1cc(-c2nn(C)nc2-c2cc3ccccc3s2)cc(OC)c1OC | -3.84% (active)
CC(=O)c1nc(Nc2ccc(C)cc2)sc1C | 101% (inactive)
N#Cc1ncc(-c2cc(F)c(F)c(F)c2)c(NC2CCCCCC2)n1 | 108% (inactive)
Nc1nccc2c1ccn2-c1ccc(NC(=O)Nc2cccc(C(F)(F)F)c2)cc1 | 117% (inactive)
ClCC(Cl)C1CCC(Cl)C(Cl)C1 (stereo unspecified) | 89.6% (inactive)
COc1ccc(Cl)cc1Nc1nc(C(F)(F)F)ccc1C(=O)N/N=C/c1cc(OC)c(OC)c(OC)c1 | -32.3% (active)
O=C1/C(=C/c2ccc(F)cc2)COc2ccc(O)cc21 | 19.1% (inactive)
O=C(N/N=C/c1cccc(O)c1)c1ccc(C(F)(F)F)nc1Nc1cccc(C(F)(F)F)c1 | -30.4% (active)
C/C(=C\c1ccccc1)c1ccccn1 | 70.9% (inactive)
CCCCC(=O)c1ccco1 | 103% (inactive)
COC(=O)/C=C/c1cc(OC)c2c(c1)[C@@H](C(=O)OC)[C@H](c1ccc(OC)c(OC)c1)O2 | -13.3% (active)
O=C(NN1C(=O)CSC1c1ccc(Cl)cc1)c1[nH]c2ccc(F)cc2c1-c1ccccc1 (stereo unspecified) | 35.5% (inactive)
Cc1ccc(Cl)cc1NC(=O)N(C)CCO | 92% (inactive)
COc1cc(C2CC(c3cccc(Nc4ccncc4)c3)=NN2c2ccc(Cl)cc2)cc(OC)c1OC (stereo unspecified) | -45.2% (active)

Structure (SMILES) | growth
NC(CSC(c1ccccc1)(c1ccccc1)c1ccccc1)C(=O)NCC(=O)O (stereo unspecified) | 55% (inactive)
C=C1C(=O)O[C@H]2[C@H]1CC/C(COC(=O)/C=C\C(=O)NCc1ccc(Cn3c(=O)sn(-c4ccc(Cl)cc4)c3=O)cc1)=C\CC[C@@]1(C)O[C@@H]21 | -52.5% (active)
COC(=O)/C=C1\S/C(=N\NS(=O)(=O)c2ccc(C)cc2)N(c2ccccc2)C1=O | 105% (inactive)
COC1=CC(c2ccc[nH]2)=N/C1=C\c1[nH]c(C)c(C(=O)CCCCC(=O)NCc2ccccc2)c1C | 69% (inactive)
COc1ccc(-c2nn(-c3cccc(Cl)c3)cc2-c2c(C#N)c(=O)n3[nH]c(-c4ccccc4)nc3c2C#N)cc1 | 79.9% (inactive)
CC(CN=Cc1ccccc1O)N=Cc1ccccc1O (stereo unspecified) | 110% (inactive) and 83% (inactive)
NC(=O)CSc1oc(-c2ccccc2)nc1S(=O)(=O)c1ccc(Br)cc1 | 82.1% (inactive)
N#Cc1c(N)[nH]c(S)c1C#N | 99% (inactive)
O=C(c1ccccc1)C(Cl)C(Cl)c1ccccc1 (stereo unspecified) | 25.2% (inactive)
CN1CCN(Cc2occc(=O)c2O)CCN(C)CCN(Cc2occc(=O)c2O)CC1 | 98.8% (inactive) and 48.1% (inactive)
Clc1ccc(/C=C/c2ccc3ccccc3n2)cc1 | -14.2% (active) and 77.3% (inactive) and 60.8% (inactive)
CSc1nc(N)c(CNC(C)c2ccccc2)c(=O)n1C (stereo unspecified) | 81.1% (inactive)
COC(=O)c1c2c(c(C)[n+]([O-])c1C)C(=O)C(NCc1ccc(Cl)cc1)=CC2=O | 80.3% (inactive)
c1ccc(CNc2nc(Nc3ccc(-c4nc5ccccc5[nH]4)cc3)c3cn[nH]c3n2)cc1 | -4.71% (active)
COc1ccc(C(=O)c2cc(C)c(OC)c(C)c2)c(OC)c1N(C(=O)C(Cl)Cl)C(=O)C(Cl)Cl | -32% (active)
CCN(CC)CCSc1nc(-c2ccccc2)c(C#N)c(=O)[nH]1 | 114% (inactive)
OCc1n(Cc2ccc3ccccc3c2)cc[n+]1Cc1ccc2ccccc2c1 | 6.82% (active)
O=S(=O)(NCCNc1cc(-c2cn(-c3ccccc3)nc2-c2cccc(O)c2)ccn1)c1ccc(Br)cc1 | 11.1% (inactive)
CCCCn1c(C)nc2ccc(Nc3nc(N4CCN(C)CC4)nc4nc[nH]c34)cc21 | 99.8% (inactive)
O=[N+]([O-])c1ccc(-c2nc(N3CCOCC3)c3c4c(sc3n2)CCCC4)cc1 | 92.2% (inactive)
Cc1n[nH]c(C)c1N=Nc1cccc2c1C(=O)c1ccccc1C2=O | 96.3% (inactive)
O=Nc1ccc(NO)c2ccccc12 | 108% (inactive) and 26.9% (inactive)
Cc1ccc(S(=O)(=O)N2C/C(=C\c3cc(F)cc(F)c3)C(=O)/C(=C/c3cc(F)cc(F)c3)C2)cc1 | 10.9% (inactive)
